“And” between values parts separate entries of the source, which are not always exact repeats. Equal entries are not always repeated. Inconclusive results are not listed. Values without a mark were called inactive. The source made the active and inactive calls. Calls come from the whole dose curve; as a rule, active = well fitted curve in the direction sought with a large enough effect; inconclusive = small, poorly fitted or top-dose-only effect, or another doubt; inactive = no such curve, though single readings can be large; an effect the other way counts as inactive or inconclusive.
Columns and labels:
[1] = target: Cellular tumor antigen p53 (Homo sapiens) (UniProt P04637); assay: Primary qHTS for small molecule compounds that upregulate eGFP-tagged delta133p53alpha (in N-terminal) cells. (AID 2060322); settings: NCI-H358 eGFP-delta133p53alpha fluorescence, 24 h; activation: hits give high values; note: nearly all actives have a fitted effect of over 75% in size; note: potency is the fitted concentration of half-maximal effect;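 for activation: series mostly up to about 56 µM; 0% = DMSO vehicle and 100% = reference activator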
Cellular tumor antigen p53 (Homo sapiens), sequence (P04637 whole entry, looked up): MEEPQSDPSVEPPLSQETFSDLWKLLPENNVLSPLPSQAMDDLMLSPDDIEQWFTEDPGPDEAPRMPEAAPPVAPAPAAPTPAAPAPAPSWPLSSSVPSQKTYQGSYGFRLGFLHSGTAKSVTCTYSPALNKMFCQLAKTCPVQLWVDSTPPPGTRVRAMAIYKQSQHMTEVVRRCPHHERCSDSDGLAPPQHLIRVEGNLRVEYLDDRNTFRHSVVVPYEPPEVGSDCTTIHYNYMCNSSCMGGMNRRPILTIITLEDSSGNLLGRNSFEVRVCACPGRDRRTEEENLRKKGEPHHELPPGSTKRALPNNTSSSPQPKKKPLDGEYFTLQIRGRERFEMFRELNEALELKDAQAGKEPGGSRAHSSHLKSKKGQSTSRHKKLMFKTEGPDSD
Method in brief: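 NCI-H358 cells pre-induced 24 h with 10 ng/ml doxycycline to express N-terminal eGFP-delta133p53alpha, then dosed 24 h at 37C without doxycycline; fixed, Hoechst-stained, GFP intensity by laser scanning cytometry, normalized to DMSO (0%) and 57.5 uM 5-azacytidine (100%).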

[2] = target: Aldehyde dehydrogenase, mitochondrial (Homo sapiens) (UniProt P05091); assay: qHTS for Inhibitors of the Aldehyde Dehydrogenase Family (ALDH2) Primary screen (AID 2061308);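 note: plate controls were vehicle for no effect and reference inhibitor for full effect; nearly all actives have a fitted effect of over 55% in size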
[3] = target: Retinaldehyde dehydrogenase 3 (Homo sapiens) (UniProt P47895); assay: qHTS for Inhibitors of the Aldehyde Dehydrogenase Family (ALDH1A3) Primary screen (AID 2061315);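 note: plate controls were DMSO vehicle for no effect and reference inhibitor for full effect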
[4] = BET inhibitor-based combinations targeting novel dependencies in MECOM-rearranged (r) AML: SET-2 cell line (AID 2202231); settings: SET-2 AML cells viability, CellTiter-Glo luminescence, 48 h; viability: hits give low values, concentration not given here; note: nearly all actives have a fitted effect of over 35% in size; note: potency is the fitted concentration of half-maximal effect;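 for viability: plate controls were DMSO treated cells for no effect and wells without cells for full effect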
Method in brief: (§1)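 Readout: CellTiter-Glo luminescence. Exposure: 48 h, 11 concentrations, 500 cells/well. Metric: AUC and within-line Z-AUC after DMSO/empty-well normalization.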

[5] = BET inhibitor-based combinations targeting novel dependencies in MECOM-rearranged (r) AML: MV-4-11 cell line (AID 2202233); note: nearly all actives have a fitted effect of over 45% in size; note: potency is the fitted concentration of half-maximal effect
Method in brief: (§2)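 Seeding density was 500 cells/well, and drug exposure lasted 48 hr under standard culture conditions. Read-out used CellTiter-Glo reagent with a 15 min room-temperature incubation before luminescence measurement; AUC and Z-AUC summarize the normalized responses.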

[6] = BET inhibitor-based combinations targeting novel dependencies in MECOM-rearranged (r) AML: HNT-34 cell line (AID 2202234); note: nearly all actives have a fitted effect of over 35% in size; note: potency is the fitted concentration of half-maximal effect
Method in brief: as §2

[7] = BET inhibitor-based combinations targeting novel dependencies in MECOM-rearranged (r) AML: UCSD-AML1 cell line (AID 2202235); note: nearly all actives have a fitted effect of over 40% in size; note: potency is the fitted concentration of half-maximal effect
Method in brief: as §2

[8] = BET inhibitor-based combinations targeting novel dependencies in MECOM-rearranged (r) AML: AML-191 cell line (AID 2202236; note: nearly all actives have a fitted effect of over 35% in size; note: potency is the fitted concentration of half-maximal effect)
Method in brief: as §1

[9] = BET inhibitor-based combinations targeting novel dependencies in MECOM-rearranged (r) AML: AML-194 cell line (AID 2202237; note: nearly all actives have a fitted effect of over 40% in size; note: potency is the fitted concentration of half-maximal effect)
Method in brief: as §1

Compound | activation [1] | Potency [2] | Potency [3] | Potency [4] | Potency [5] | Potency [6] | Potency [7] | Potency [8] | Potency [9] | Potency [1] | viability [4]
Cc1cnc(Nc2ccc(OCCN3CCCC3)cc2)nc1Nc1cccc(S(=O)(=O)NC(C)(C)C)c1 | 27.2% and -7.14% and 27.9% | inactive | inactive | 4.68 µM (active) | 0.742 µM (active) | 1.66 µM (active) | 2.35 µM (active) | 3.32 µM (active) | 5.25 µM (active) |  | 
OCCCNc1cc(-c2ccnc(Nc3cccc(Cl)c3)n2)ccn1 |  | inactive | inactive | 0.132 µM (active) | 0.132 µM (active) | 0.132 µM (active) | 0.0833 µM (active) | 0.0934 µM (active) | 0.332 µM (active) | 172 nM (active) and 301 nM (active) | 
Cn1cnc2c(F)c(Nc3ccc(Br)cc3F)c(C(=O)NOCCO)cc21 | 64.2% and -20.5% | inactive | inactive |  |  | 0.0235 µM (active) |  |  |  |  | 26.2%
Cc1n[nH]c(C)c1Cc1sc2c(c1C(=O)N1C[C@H](O)CO1)c(=O)n(C)c(=O)n2CC(C)C | 19.3% and -2.33% | inactive | inactive |  | inactive | inactive | inactive | inactive | inactive |  | 111%
COc1cc2nccc(Oc3ccc(NC(=O)NC4CC4)c(Cl)c3)c2cc1C(N)=O |  | inactive | inactive | 18.6 µM (active) | 2.09 µM (active) | 9.34 µM (active) |  | 20.9 µM (active) | inactive | 26.9 µM (active) | 
Cc1ccc(C(=O)Nc2cccc(C(F)(F)F)c2)cc1-c1ccc2nc(NCCN3CCOCC3)ncc2c1 |  | inactive | inactive | 11.8 µM (active) | 2.35 µM (active) | 0.0934 µM (active) | 3.32 µM (active) | 2.63 µM (active) | 3.32 µM (active) | 26.9 µM (active) | 
O=C(O)CCCc1c[nH]c2ccccc12 | -8.68% and -9% | inactive | inactive |  |  | inactive | inactive | inactive | inactive |  | 116%
CNc1nc(Nc2cnn([C@H]3CCN(C4COC4)C[C@@H]3F)c2Cl)ncc1C(F)(F)F | -10.7% and -17.9% | inactive | inactive |  | 1.32 µM (active) |  |  | 16.6 µM (active) |  |  | 94.3%
Cc1cccc(Oc2cnc(=O)[nH]c2)c1 | -25% | inactive | inactive |  | inactive | inactive | inactive | inactive | inactive |  | 115%
COc1cc2c(N3CCN(C(=O)Nc4ccc(OC(C)C)cc4)CC3)ncnc2cc1OCCCN1CCCCC1 | 54% and 21.4% | inactive | inactive |  | 0.59 µM (active) |  | 16.6 µM (active) |  | 23.5 µM (active) |  | 95.3%
COc1ccccc1[C@H](c1cccc2ccccc12)[C@@](C)(C#N)C(=O)N1CCC(c2cccc(C(F)(F)F)c2)CC1 | 0.109% | inactive | inactive |  | 5.25 µM (active) | 13.2 µM (active) | inactive | inactive |  |  | 110%
COCCNCc1ccc(-c2cc3nccc(Oc4ccc(NC(=O)C5(C(=O)Nc6ccc(F)cc6)CC5)cc4F)c3s2)nc1 |  | inactive | inactive | 13.2 µM (active) |  | 2.95 µM (active) | 8.33 µM (active) | 8.33 µM (active) | 5.25 µM (active) | 19 µM (active) | 
